Results taken from PubChem BioAssay (NCATS).
Records with an inconclusive call do not appear. Activity calls are given as the source filed them. Calls come from the whole dose curve; as a rule, active = well fitted curve in the direction sought with a large enough effect; inconclusive = small, poorly fitted or top-dose-only effect, or effect the other way, or another doubt; inactive = no such curve, though single readings can be large or run the other way.

biological target: Transient receptor potential cation channel subfamily V member 1 (Homo sapiens) (UniProt Q8NER1); experiment: HTS Assay for Compounds that Act as Enhancers of the Vanilloid Receptor 1 (AID 488979); conditions: TRPV1-expressing cells, enhancer of channel activity, stimulated with capsaicin at EC20; series mostly up to 41.7 µM
In short: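 TRPV1 cells loaded with Fluo-8 calcium dye; compound added and Ca2+ signal (ex 480/em 520 nm) followed 3 min, then capsaicin at EC20 added and read 2 more min to detect enhancement.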

Sequence of Transient receptor potential cation channel subfamily V member 1 (Homo sapiens) (Q8NER1 whole entry, looked up): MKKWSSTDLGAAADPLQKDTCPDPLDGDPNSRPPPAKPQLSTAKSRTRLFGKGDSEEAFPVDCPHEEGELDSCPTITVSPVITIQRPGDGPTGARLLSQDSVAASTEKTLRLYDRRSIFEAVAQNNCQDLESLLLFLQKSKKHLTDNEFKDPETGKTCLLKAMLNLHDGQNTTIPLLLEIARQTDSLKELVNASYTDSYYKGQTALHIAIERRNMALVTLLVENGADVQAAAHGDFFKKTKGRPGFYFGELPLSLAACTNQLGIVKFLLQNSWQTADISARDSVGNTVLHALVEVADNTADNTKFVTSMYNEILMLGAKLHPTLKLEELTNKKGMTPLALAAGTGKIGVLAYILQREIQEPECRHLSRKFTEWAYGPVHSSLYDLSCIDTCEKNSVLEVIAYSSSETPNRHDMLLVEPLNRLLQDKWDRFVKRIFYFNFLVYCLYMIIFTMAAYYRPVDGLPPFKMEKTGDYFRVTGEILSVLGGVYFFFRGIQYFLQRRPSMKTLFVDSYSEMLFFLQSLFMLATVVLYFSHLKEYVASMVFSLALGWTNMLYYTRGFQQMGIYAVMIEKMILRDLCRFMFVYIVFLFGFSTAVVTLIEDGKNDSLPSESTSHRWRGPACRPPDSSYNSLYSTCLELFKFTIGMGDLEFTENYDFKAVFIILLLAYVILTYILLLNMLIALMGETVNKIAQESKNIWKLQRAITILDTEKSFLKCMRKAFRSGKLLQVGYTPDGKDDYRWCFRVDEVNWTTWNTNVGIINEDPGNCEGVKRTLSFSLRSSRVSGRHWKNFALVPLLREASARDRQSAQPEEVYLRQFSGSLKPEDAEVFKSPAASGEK

| Compound | outcome |
| --- | --- |
| N[C@@H](CCCC(=O)O)C(=O)O | inactive |
| CSC(N)=NCCC[C@H](N)C(=O)O | inactive |
| NCCCCN=C(N)N | inactive |
| C#CCn1c(=O)c2c(ncn2C)n(C)c1=O | inactive |
| O=C(O)Cc1c[nH]c2ccc(O)cc12 | inactive |
| COc1cc(N)c(Cl)cc1C(=O)OCCN1CCCCC1 | inactive |
| c1ccc(C2CN3CCSC3=N2)cc1 (stereo not drawn) | inactive |
| NCCS(=O)O | inactive |
| Oc1ccc(Cn2cc[nH]c2=S)cc1 | inactive |
| COc1ccc(-c2ccc(N)[n+](CCCC(=O)O)n2)cc1 | inactive |
| CC(C)Cn1c(=O)n(C)c(=O)c2[nH]cnc21 | inactive |
| Cn1cc(C(F)(F)F)nc1-c1ccc(OCC(O)CNCCOc2ccc(O)c(C(N)=O)c2)cc1 (stereo not drawn) | inactive |
| Cn1c(=O)c2c(nc(/C=C/c3cccc(Cl)c3)n2C)n(C)c1=O | inactive |
| Cn1cc(C(=O)OCC2CCN(CCNS(C)(=O)=O)CC2)c2ccccc21 | inactive |
| NC/C=C\C(=O)O | inactive |
| Nc1ccc(-c2nc3ccc(-c4nc5ccc(N)cc5[nH]4)cc3[nH]2)cc1 | inactive |
| NC(=O)c1cc[n+](CC2=C(C(=O)O)N3C(=O)[C@@H](NC(=O)[C@@H](c4ccccc4)S(=O)(=O)[O-])[C@H]3SC2)cc1 | inactive |
| N[C@@H](Cc1c[nH]c2ccccc12)C(=O)O | inactive |
| CN[C@H](CC(=O)O)C(=O)O | inactive |

| Compound | outcome |
| --- | --- |
| CCCCCCCCCC[Si](C)(C)CCC(=O)NC(Cc1ccc(C)cc1)c1ccccc1 (stereo not drawn) | inactive |
| Cc1cccc(C)c1OCC(N)C(C)C (stereo not drawn) | inactive |
| Cn1ccnc1 | inactive |
| CCCn1c(=O)c2[nH]c(-c3ccc(S(=O)(=O)O)cc3)nc2n(CCC)c1=O | inactive |
| C#CC(N)CCC(=O)O (stereo not drawn) | inactive |
| COc1ccccc1N1CCN(CCCCNC(=O)c2ccc3ccccc3c2)CC1 | inactive |
| CCSC(=N)N | inactive |
| O=C(O)[C@H]1NCCC[C@H]1C(=O)O | inactive |
| CC(C)NC[C@H](O)COc1ccc(CC(N)=O)cc1 | inactive |
| CCC(=O)N1CCN(C(=O)c2ccccc2)CC1 | inactive |
| NC(=O)CNCCC(c1ccccc1)c1ccccc1 | inactive |
| Nc1ncnc2c1ncn2C1CCCO1 (stereo not drawn) | inactive |
| N=C(N)c1ccccc1 | inactive |
| O=C(O)/C=C/c1ccc(O)c(O)c1 | inactive |
| Cc1nc(N=Nc2ccc(C(=O)O)cc2)c(COP(=O)(O)O)c(C=O)c1O | inactive |
| CC[N+](CC)(CC)CC(=O)Nc1c(C)cccc1C | inactive |
| CCN1C(=O)C=CC1=O | inactive |
| O=C(O)CCC(=O)N1CCCC1C(=O)O (stereo not drawn) | inactive |
| O=C(O)C1CCNCC1 | inactive |
